Bioassay records: PubChem BioAssay, National Center for Advancing Translational Sciences (NCATS)
LASV entry inh: qHTS for Inhibitors of binding or entry into cells for Lassa Virus; Lassa virus pseudotype entry inhibition, cell reporter; Potency, µM (series often up to 37.9 µM), inactives show at the top dose activity change, negative = inhibition, hits mostly inhibitors; actives 1.2% (n = 300,000); AID 540256, 2011; calls by dose curve; tested in HEK293 cells; note: potency is the fitted concentration of half-maximal effect; % is set by controls: 0 for no effect and ±100 for the full control effect; nearly all actives have a fitted effect of over 50% in size
Pf growth 48h: Primary qHTS for delayed death inhibitors of the malarial parasite plastid, 48 hour incubation. P. falciparum luciferase growth in erythrocytes, 48 h. Potency, µM (titrated, usually from 28.7 µM), without a hit: at the top dose activity change, negative = inhibition, actives largely listed as inhibitors. actives 5.9% (n = 310,000). AID 504832, 2011; note: potency is the fitted concentration of half-maximal effect; % is set by controls: 0 for no effect and ±100 for the full control effect
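Luciferase-expressing P. falciparum in infected erythrocytes (2% hematocrit, 0.1% parasitemia final) in RPMI 1640/0.5% Albumax were exposed to compound for 48 hours at 37 C, 5% CO2; growth read as luminescence.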
Marburg entry inh: qHTS for inhibitors of binding or entry into cells for Marburg Virus | Potency, µM (doses to about 37.8 µM), inactives show at the top dose activity change, negative = inhibition, usual class: inhibitors | Marburg virus pseudotyped entry inhibition, cell reporter | actives 1.8% (n = 300,000); calls by dose curve; tested in HEK293 cells; note: potency is the fitted concentration of half-maximal effect; % is set by controls: 0 for no effect and ±100 for the full control effect
Pf growth 96h: Primary qHTS for delayed death inhibitors of the malarial parasite plastid, 96 hour incubation | P. falciparum luciferase reporter growth, 96 h | Potency, µM (top dose mostly 28.7 µM), for the others: top-dose activity change, negative = inhibition, most hits filed as inhibitors | actives 6.9% (n = 320,000) | AID 504834, 2011; note: potency is the fitted concentration of half-maximal effect; % is set by controls: 0 for no effect and ±100 for the full control effect
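Compounds incubated with erythrocytes infected by luciferase-expressing P. falciparum (2% hematocrit, 0.05% parasitemia final) for 96 hours, 37 C in 5% CO2. Growth inhibition scored as decreased luciferase luminescence.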
Shiga inhibitor: A qHTS for Small Molecule Inhibitors of Shiga Toxin | actives 9.2% (n = 290,000) | inhibition, % at 38.7 µM | Vero cells, Shiga toxin protein synthesis inhibition reporter | AID 2315, 2010; in the data active = inhibition mostly above about 28%, no sharp cut-off; inactive = mostly below about 43%; note: 0% is about no effect
Cycloheximide cs: Cycloheximide Counterscreen for Small Molecule Inhibitors of Shiga Toxin; cell reporter, cycloheximide protein synthesis inhibition counterscreen; max response, %; actives 12% (n = 300,000); AID 2314, 2010; in the data active = max response mostly above about 13%, no sharp cut-off; inactive = mostly below about 14%; note: read at 38.3 µM for the half of the compounds with a filed dose; 0% is about no effect
An asterisk follows results filed as active; u = inconclusive; x = not tested or not shown; ! = not confirmed by another sample; [ ] = remark or other dose. In the library only some 19% were active in any assay of this set; here they are far more common. Unless noted, calls come from the whole dose curve; as a rule, active = well fitted inhibition curve with a large enough effect; inconclusive = small, poorly fitted or top-dose-only effect, or another doubt; inactive = no such curve, though single readings can be large or run the other way.

SMILES | LASV entry inh | Pf growth 48h | Marburg entry inh | Pf growth 96h | Shiga inhibitor | Cycloheximide cs
Cc1ccc(CN2CCC(n3nccc3NC(=O)c3ccc4c(c3)OCO4)CC2)o1 | 0.9% | 6.3% | 3.6% | -29.2% | -8.5 | -1.7
COc1ccccc1-c1noc(-c2ccncc2)n1 | 2.8% | 124.8% | -2.3% | x | 63.8* | 26.8*
COc1cccc2cc(C(=O)N3CCc4ccccc4C3)c(=O)oc12 | u | x | 11.0% | 22.9% | 39.4 | 24.3*
O=C(c1ccc(Cl)c(S(=O)(=O)N2CCOCC2)c1)N1CCc2ccccc2C1 | 6.5% | x | u | x | x | x
COC(=O)c1ccc(C(=O)OC)c(NC(=O)CN(c2ccccc2)S(=O)(=O)N(C)C)c1 | 10µM*! | u | u | 0.0% | -4.3 | -0.3
COc1cccc(-c2noc(C3CCCN(C(=O)c4ccccc4OC)C3)n2)c1 (stereo not drawn) | x | 66.3% | x | u | 47.8* | 52.1*
COc1cccc(NC(=O)N(Cc2c[nH]c3ccccc23)C2CCCCC2)c1 | -16.0%[46.1 µM] | x | u | x | x | x
O=S(=O)(Nc1nccs1)c1ccc(F)cc1 | x | 16.2% | x | u | 58.8* | 38.4*
O=C1N/C(=C/c2ccc(N3CCCC3)cc2)C(=O)N1c1ccccc1 | 1.7% | 77.5% | -21.0% | u | 48.9* | 16.6*
Cc1ccc(NC(=O)N(Cc2c[nH]c3ccccc23)C2CCCCCC2)cc1C | 2.51µM* | x | u | x | x | x
CCN1C(=O)/C(=C2/C=CC=CN2C)OC1=S | 26.2% | 4.4% | -1.0% | -20.8% | 5.3 | 1.8
Cc1ccc2sc(-c3ccc(NC(=O)c4cc(-n5cnnc5)ccc4Cl)cc3)nc2c1 | u | -95.0% | u | u | 134.2* | 62.2*
Cc1ccc(NC(=O)C(C)OC(=O)CSc2ccccc2)cc1 (stereo not drawn) | -6.3% | x | 6.9% | x | x | x
Cc1cc(C)cc(NC(=O)c2sc3nc(C)cc(C)c3c2N)c1 | x | 90.7% | x | -11.5% | 117.6* | 25.1*
CC(C)OC(=O)c1c(NC(=O)c2cnn3c2NC(c2ccccc2)CC3C(F)F)sc2c1CCCC2 (stereo not drawn) | x | 7.7% | 7.5% | 22.7% | 1.6 | -1.9
O=C(NCc1ccccc1)c1ccc[n+]([O-])c1 | x | u | x | 0.0% | -1.7 | -1.5
C=CCOc1cccc(C2C(C(=O)c3ccco3)=C(O)C(=O)N2Cc2cccnc2)c1 (stereo not drawn) | 18.8% | -1.6% | -3.7%[46.1 µM] | -12.3% | 45.1 | 9.5
O=C(NCCc1ccccc1Cl)C1CCC(=O)N(CC2CCCCC2)C1 (stereo not drawn) | x | -9.2% | x | 13.1µM* | -7.1 | 10.9
Cc1ccc(CNC(=O)c2nnc(CS(=O)(=O)c3ccccc3)o2)cc1 | x | u | x | u | 10.3 | 1.1
CCOC(=O)c1sc(NC(=O)c2ccc(Cl)s2)cc1C | x | u | x | u | 56.0* | 38.7*
O=C(/C=C/c1ccc2c(c1)OCO2)NCc1ccco1 | 10µM* | 33.9% | -1.5% | 69.7% | 33.1 | 24.5*
Cc1ccc(CSc2ccc(-c3ccco3)nn2)cc1 | -0.1% | 159.1% | u | 30.0% | 21.2 | 12.0
ClCc1nnc(-c2ccccc2)o1 | 0.2% | 2.94µM* | u | 15.8% | 17.1 | 11.1
COCCNC(=S)N/N=C1\CC(C)CC(C)(C)C1 (stereo not drawn) | -7.5% | u | -16.6% | 4.65µM* | -12.5 | -1.7
Cc1ccc(CS(=O)Cc2ccc(C(=O)NCc3ccccc3)o2)cc1 (stereo not drawn) | u | -2.9% | -0.4%[46.1 µM] | u | -5.2 | -0.5
SMILES | LASV entry inh | Pf growth 48h | Marburg entry inh | Pf growth 96h | Shiga inhibitor | Cycloheximide cs
S=c1[nH]nc(-c2ccn[nH]2)n1-c1ccccc1Cl | u | 7.1% | u | -2.2% | 72.3* | 28.1*
Cc1ccc(O)c(NC(=O)c2ccco2)c1 | u | 43.9% | 10.6%[46.1 µM] | x | 55.5* | 35.6*
Cc1cc(N2CCOCC2)nc(SCC(=O)c2ccc(Cl)cc2)n1 | -9.2% | u | -4.9% | u | -15.9 | -3.3
CC(C)(C)C(=O)Nc1ccc(C(=O)NNC(=O)c2ccccc2)cc1 | 13.0% | 46.5% | u | 13.1µM* | 78.0* | 31.3*
COc1ccc(OC)c(Nc2nc(-c3ccncc3)nc3ccccc23)c1 | u | 1.85µM* | u | 1.85µM* | -8.7 | -2.7
Cc1ccc(C(=O)N2N=C(c3ccc(Br)cc3)CC2c2ccccc2O)cc1 (stereo not drawn) | 12.6µM* | u | -29.5% | 10.4µM* | 5.5 | 12.9*
COc1cc(OC)c(OC)cc1/C=C/c1cc(C(F)(F)F)[nH]c(=O)n1 | -6.5%[46.1 µM] | 11.9% | u | 32.6% | -6.6 | -2.9
O=C(OCC(=O)N1CCCCC1)c1c[nH]c2ccccc12 | 23.9% | 129.4% | u | 243.9% | x | x
O=C(N/N=C/C=C/c1ccccc1[N+](=O)[O-])c1cccs1 | 8.8% | 21.0% | u | u | 22.5 | 29.6*
CCOc1ccccc1N(CC(=O)NC1CCCC1)S(=O)(=O)c1ccc(C)cc1 | -12.1% | u | u | 27.1% | -5.9 | 5.9
N/C(=N\OC(=O)Oc1ccccc1)c1ccc(Br)cc1 | 10.0% | x | -2.4%[46.1 µM] | 37.4% | -21.6 | -4.0
COc1ccc(C(=O)Nc2nc3ccc(S(C)(=O)=O)cc3s2)cc1 | -2.7% | -29.0% | 3.7% | 7.4% | 9.4 | 7.4
COc1cc(NC(=O)CSc2nnnn2-c2ccccc2)cc(OC)c1OC | -2.6% | 6.3% | -13.9% | 4.5% | -10.0 | 2.4
COc1ccc(C2(c3ccc(OC)cc3)NC(=O)N(CC(=O)Nc3ccccc3C)C2=O)cc1 | u | 30.8% | 3.4%[46.1 µM] | -7.9% | -8.3 | -6.8
C=C1CC2C3C=C(C)C4=CC(=O)CCC4(C)C3CCC2(C)[C@@]1(OC(C)=O)C(C)=O (stereo partly drawn) | x | u | x | 10.7µM* | x | x
O=C(c1ccc(Cn2cc([N+](=O)[O-])cn2)o1)N1N=C(C(F)F)CC1(O)C(F)F (stereo not drawn) | -25.0%[14.3 µM] | x | 0.5% | u | 1.5 | 5.0
COc1ccc(CCNCc2ccccc2)cc1 | x | -8.1% | x | 9.2% | 32.5 | 15.6
C=CCNc1nc(Cl)nc(NCc2ccco2)n1 | 19.8% | u | -23.0% | 9.28µM* | -4.9 | -2.4
Cc1ccc(C(=O)OCC(=O)c2ccc[nH]2)s1 | 14.7% | 115.9% | u | 43.2% | 76.1* | 29.6*
CCOc1ccc2nc(NS(=O)(=O)c3cccs3)sc2c1 | 18.9% | 25.6% | -0.2% | 62.6% | x | -2.7
O=C1CC(c2ccccc2Cl)CC(O)=C1C=Nc1ccccc1 (stereo not drawn) | u | 1.7% | -14.7% | -7.1% | -2.3 | 1.7
Cc1ccc(Nc2ncnc3ccccc23)cc1 | -17.6% | 148.0% | -16.5%[46.1 µM] | 2.7% | 118.9* | 61.6*
O=C(CSc1ccccc1)NC1CCCCCC1 | x | 99.8% | x | u | 117.9* | 49.3*
O=S(=O)(c1c(Cl)sc(Cl)c1Br)N1CCCC1 | x | u | x | 11.7µM* | 4.3 | 14.8
COC(=O)c1cccc(NC2CC(=O)N(c3ccc(OC)c(OC)c3)C2=O)c1 (stereo not drawn) | 19.9% | u | 9.0% | x | -4.0 | -1.6
